The values below come from PubChem BioAssay AID1066 (SRMLSC, 2008).

Among all 190,000 compounds or so, about 790 (0.42%) were called active.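 The calls were made as follows: active = inhibition above a set limit, the median over all tested compounds plus 3 SD (cut at about 9.5% in these data); inconclusive = no clear call, values can overlap the other calls; inactive = the rest.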 Shown is part of a subset that was picked to be rich in actives.

In the experiment the test system is HMG-CoA reductase (Enterococcus faecalis, mvaE). As to the kind of experiment: class II HMG-CoA reductase enzyme inhibition – biochemical, Enterococcus faecalis, primary screen (AID 1066).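 Also: enzyme runs in reverse so mevalonate oxidation gives rising NADPH absorbance; 0% = complete reaction with DMSO and 100% = background rate lacking mevalonate.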 The following applies: purified E. faecalis HMGR, NADPH absorbance 340 nm kinetic; at 10 µM; active compounds read high.
As a reminder, the inhibition is the change of the read-out against control, counted positive when it falls. As for `CCOc1ccc(NC(=O)N2CCN(CC)CC2)cc1`, the inhibition is -2.53% (inactive). On to `O=C(CCc1ccccc1)Nc1ccc(NC(=O)C2CCCCC2)nc1`, for which the inhibition was -5.74% (inactive). Under `Fc1ccccc1Cn1cnc(NC(=S)NCCc2ccccc2)n1` stands 15.6% (active). Then `CC(C)(C)c1csc(NC2=NS(=O)(=O)c3ccccc32)n1`, with -4.26% (inactive); and `Cc1cccc(-c2nc3ccccc3c(=O)n2NC(=O)Cc2ccc(Cl)cc2)c1`, with 2.94% (inactive).

`COc1ccc(-n2c(O)c(C=NCC(c3ccco3)N3CCCC3)c3ccccc3c2=O)cc1OC` (stereo not given): the inhibition is 3.15% (inactive). Under `CN(CC(=O)Nc1ccccc1[N+](=O)[O-])Cc1ccc(Br)cc1` stands -2.46% (inactive). Under `CC(=O)c1ccc(NC(=S)N(Cc2ccccc2)C(C)C2CC2)cc1` (stereo not given) stands -4.01% (inactive).

Consider `O=C1c2ccccc2NC(c2ccccn2)N1NS(=O)(=O)c1ccccc1` (stereo not given), for which the inhibition was -5.78% (inactive). Consider `CC(O)c1cccc(NC(=O)Cc2cccc3ccccc23)c1` (stereo not given), for which the inhibition is -6.15% (inactive). Then `CCOC(=O)C1(Cc2cccc(OC)c2)CCN(C(C)CC(C)(C)O)CC1` (stereo not given), with -0.39% (inactive); and `Cc1[nH][nH]c(=O)c1C(c1ccc2c(c1)OCO2)c1c(C)[nH][nH]c1=O`, with 4.7% (inactive). With `COC(=O)c1cc(NC(=O)c2nn(C)c(=O)c3ccccc23)cc(C(=O)OC)c1`, the inhibition was -0.04% (inactive).

`CCOC(=O)Cc1csc(NC(=O)C(C)(C)C)n1`: the inhibition was 5.04% (inactive). Under `COCCN(C(=O)C(C)C)c1nnc(-c2ccc(C(C)(C)C)cc2)s1` stands -2.5% (inactive); under `CC1CC(=S)Nc2ccccc2N1Cc1ccccc1` (stereo not given), -4.09% (inactive). Under `COc1cc(NC(=O)c2ccccc2NS(=O)(=O)c2ccc(Cl)s2)cc(OC)c1` stands -0.12% (inactive); under `C/C=C/C=C/C(=O)OCC(=O)Nc1ccc(Cl)cc1`, -6.31% (inactive); under `CNCC(O)CN1CCN(c2ccccc2OC)CC1` (stereo not given), -5.06% (inactive). Under `O=C(O)C1CCCN1S(=O)(=O)c1ccc2c(c1)CCC2` (stereo not given) stands 0.94% (inactive); under `O=C(COC(=O)c1ccc(Cl)nc1)NCc1cccs1`, -2.01% (inactive). Regarding `Cc1ccc(S(=O)(=O)N2CCOCC2)cc1NC(=O)CSc1nnc(N)s1`, the inhibition was -3.38% (inactive). As to `CCc1cccc(C)c1NC(=O)COC(=O)Cc1ccsc1`, the inhibition was 0.78% (inactive). In the case of `Cc1[nH][nH]c(=O)c1C(c1ccc(-c2ccc(Cl)cc2)o1)c1c(C)[nH][nH]c1=O`, the inhibition was 11.6% (active).

On to `COC(=O)c1ccccc1NS(=O)(=O)c1ccc2[nH]c(=O)[nH]c2c1`, for which the inhibition is -1.55% (inactive). With `Cc1ccc2nc(Nc3ncc4c(n3)CC(C)(C)CC4=O)nc(C)c2c1`, the inhibition is -0.8% (inactive). Under `COc1ccc(F)cc1C(=O)C1CCCN(C(=O)CCc2ccccn2)C1` (stereo not given) stands -4.06% (inactive); under `COc1ccc(C(=O)Nc2ccccc2C(=O)N/N=C/c2ccccc2OC)cc1`, -0.76% (inactive).

Turning to `COC(=O)c1c(NC(=O)c2c(Cl)cnn2C)sc(C)c1C`, the inhibition is 11% (active). Under `C[C@@H](O)c1nc2ccccc2n1N` stands 0.29% (inactive); under `COc1ccc(C(=O)NC2CCN(C(=S)Nc3ccccc3)CC2)cc1`, -0.68% (inactive). Under `CC(=O)N1CCN(S(=O)(=O)c2ccc(C)c([N+](=O)[O-])c2)C1C(C)C` (stereo not given) stands 15.5% (active). As to `CC(C)CC(CC(C)C)=NNC(=O)c1ccc(CSc2nncn2C)cc1`, the inhibition is 1.23% (inactive). Then `Cc1ccc(N2C(=O)C3CC3C2=O)cc1` (stereo not given), with -5.05% (inactive); and `COc1cc(/C=C2/C(=O)ON=C2C)ccc1OCc1ccccc1F`, with -4.22% (inactive). On to `CN(C)/C=C/C(=O)c1cnc2sccn2c1=O`, for which the inhibition was 2.25% (inactive). Then `Cc1c(NC(=S)NC(=O)CCc2ccccc2)c(=O)n(-c2ccccc2)n1C`, with -5.41% (inactive); and `S=C(NCCc1ccccc1)NCc1ccccc1Cl`, with 1.49% (inactive); and `COC(=O)/C(NC(C)=O)=C(\C)c1ccc(Cl)cc1`, with -0.22% (inactive). Under `CCSc1nc(-c2ccc(OC)cc2)cc(-c2ccc(OC)cc2)c1C#N` stands -8.44% (inactive); under `CC(=O)NS(=O)(=O)c1ccc(NC(=O)/C=C/c2ccccc2Cl)cc1`, 4.83% (inactive). Under `O=C1c2ccccc2C(=O)N1CCC(O)C[N+](=O)[O-]` (stereo not given) stands 14.4% (active). Take `CCCCN1C(=O)/C(=C(/C#N)C(N)=O)c2ccccc21`: the inhibition was -0.52% (inactive). Under `CCN(C(=O)c1ccc(Br)cc1)c1ccccc1` stands -0.76% (inactive); under `CCOC(=O)c1sc(NC(=O)c2cc(S(=O)(=O)N3CCOCC3)ccc2C)nc1C`, -0.38% (inactive).

As to `O=C(c1ccccc1Cl)N(Cc1ccccc1F)N1C(=O)CCCC1=O`, the inhibition is -5.67% (inactive).

With `C/C(=N/NC(=O)c1ccc(NC(=O)c2ccc(F)cc2)cc1)c1ccccc1`, the inhibition was -3.05% (inactive). As to `Cc1cc(C)c[n+](-c2nc3ccccc3nc2[N-]S(=O)(=O)c2cccs2)c1`, the inhibition was -2.15% (inactive).

Turning to `Cc1ccc2c(c1)C1CN(C)CCC1N2S(=O)(=O)c1ccc(Oc2ccc([N+](=O)[O-])cc2)cc1` (stereo not given), the inhibition is -1.37% (inactive). For the molecule `COC(=O)C(=Nc1ccccc1)/C(C(=O)C(=O)N(C)c1ccccc1)=C(\O)c1ccc(Cl)cc1`, the inhibition is 12.8% (active). For `O=C(CCN1C(=O)c2ccccc2C1=O)NNC(=O)c1ccc(Cl)cc1Cl`, the inhibition was -5.06% (inactive). Under `CCC(=O)Nc1sc(C(=O)Nc2ccccc2)c(C)c1C(=O)OC` stands 13% (active); under `COc1cc(/C=N/NC(=O)c2cc(C)n(-c3ccc(F)cc3)c2C)cc(OC)c1O`, 3.01% (inactive). Under `O=C(/C=C/c1ccc(Cl)cc1)Nc1ccc(S(=O)(=O)Nc2ncccn2)cc1` stands 1.98% (inactive); under `CCOC(=O)c1[nH]cnc1C(=O)Nc1ccccc1C`, -0.64% (inactive); under `CCNC(=O)N1c2ccccc2Sc2ccccc21`, -0.32% (inactive). With `Cc1ccc(SCCC(=O)NCc2ccccn2)cc1`, the inhibition is 1.33% (inactive). In the case of `Cc1ccc(NC(=O)CN2CCC(C(N)=O)CC2)cc1[N+](=O)[O-]`, the inhibition is -7.59% (inactive). Then `O=C(Nc1cccnc1)c1ccc(Cl)cc1[N+](=O)[O-]`, with -3.45% (inactive).

Turning to `COc1cccc(Cn2cnc3c([N+](=O)[O-])c(C)c(C)cc32)c1`, the inhibition was -3.58% (inactive).
